In publication PMC4336329 (PLoS ONE, 2015):
The whole screen tested about 310,000 compounds, of which about 2,200 (0.71%) showed an effect of 50% or more. Effects have a minus sign here. The list comes from a sample in which strong results are over-represented; it also holds similar structures and randomly drawn compounds.

The compounds below were run against human ether-à-go-go-related gene (hERG) potassium channel (human, UniProt Q12809) (assay: primary screen, population patch clamp on CHO cells stably expressing hERG; higher = less effect of the substance).
human ether-à-go-go-related gene (hERG) potassium channel, sequence (Q12809 whole entry, looked up): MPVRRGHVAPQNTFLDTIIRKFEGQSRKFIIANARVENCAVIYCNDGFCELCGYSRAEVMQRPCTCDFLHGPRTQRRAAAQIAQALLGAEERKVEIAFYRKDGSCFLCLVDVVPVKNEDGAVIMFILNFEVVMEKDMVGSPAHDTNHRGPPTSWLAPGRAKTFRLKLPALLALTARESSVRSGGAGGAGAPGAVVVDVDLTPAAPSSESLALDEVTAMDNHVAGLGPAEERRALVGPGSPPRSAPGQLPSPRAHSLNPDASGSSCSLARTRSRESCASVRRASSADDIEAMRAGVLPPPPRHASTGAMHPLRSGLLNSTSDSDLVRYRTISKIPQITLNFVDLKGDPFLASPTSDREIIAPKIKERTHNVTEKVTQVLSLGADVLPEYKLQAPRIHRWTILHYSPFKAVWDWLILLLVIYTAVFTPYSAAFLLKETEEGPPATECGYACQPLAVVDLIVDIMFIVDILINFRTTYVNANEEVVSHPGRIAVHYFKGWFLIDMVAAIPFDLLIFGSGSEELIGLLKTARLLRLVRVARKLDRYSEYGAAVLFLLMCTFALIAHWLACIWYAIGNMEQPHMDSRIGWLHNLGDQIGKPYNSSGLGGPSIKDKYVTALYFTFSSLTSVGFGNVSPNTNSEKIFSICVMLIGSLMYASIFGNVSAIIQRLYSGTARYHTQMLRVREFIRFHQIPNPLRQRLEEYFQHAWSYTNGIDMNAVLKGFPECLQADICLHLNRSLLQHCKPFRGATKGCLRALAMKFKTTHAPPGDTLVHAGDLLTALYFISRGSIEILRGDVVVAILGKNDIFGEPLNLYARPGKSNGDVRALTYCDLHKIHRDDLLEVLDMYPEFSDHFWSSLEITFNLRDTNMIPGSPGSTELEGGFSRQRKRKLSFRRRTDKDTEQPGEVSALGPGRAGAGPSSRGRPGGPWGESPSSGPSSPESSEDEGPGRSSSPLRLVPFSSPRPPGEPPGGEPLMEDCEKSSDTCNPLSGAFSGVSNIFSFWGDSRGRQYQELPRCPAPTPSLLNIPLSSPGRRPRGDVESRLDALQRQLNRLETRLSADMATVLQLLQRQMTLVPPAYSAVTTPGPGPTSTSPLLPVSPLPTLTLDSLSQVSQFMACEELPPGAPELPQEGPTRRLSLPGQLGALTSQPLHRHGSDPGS

Row | SMILES | hERG current change (%, negative = inhibition) at 1uM
1 | Cc1ccc(CN2CCN(Cc3ccc(C)s3)CC2CCO)cc1 (centres unmarked) | -67.3%
2 | CCN(CC)CCN(C(=O)C1=COCCO1)c1nc2ccc(C)cc2s1.Cl | -34%
3 | O=C1NCCN(Cc2cccc(Oc3ccccc3)c2)C1CC(=O)N1CCCO1 (centres unmarked) | 12.1%
4 | COc1ccc(OCC(=O)Nc2ccc3c(c2)nc(CCN2CCCCC2)n3C)cc1 | -31.3%
5 | CCCC(=O)N(Cc1cc(=O)[nH]c2ccccc12)c1ccccc1C | 13.1%
6 | CC(NCC(=O)NCCc1ccc(S(N)(=O)=O)cc1)c1ccc(F)cc1 (centres unmarked) | 15.1%
7 | COc1ccc(C2C(C(=O)Nc3cccnc3)=C(C)Nc3nc(-c4cccs4)nn32)cc1 (centres unmarked) | -2.21%
8 | COc1ccc(C(=O)NCCCn2ccnc2)cc1[N+](=O)[O-] | 3.98%
9 | CCOC(=O)c1[nH]c(C)c(C(=O)N2CCN(c3ccccc3)CC2)c1C | -3.94%
10 | COc1cccc(NC(=O)Cn2nc(Cc3cccnc3)c3ccccc3c2=O)c1 | -8.3%
11 | O=S(=O)(c1ccccc1)N1CCC(O)(CN2CCN(c3ccccc3)CC2)CC1 | 14.8%
12 | COc1ccccc1NC(=S)NC(=O)/C=C/c1cccs1 | 12.3%
13 | CC(C)CCN1CCN(Cc2ccc3nsnc3c2)CC1CCO (centres unmarked) | -21.3%
14 | O=C(O)CCN(CCC(=O)O)c1nnc(SCc2ccccc2)s1 | 11.7%
15 | O=Nc1c(O)[nH]c2ccc(Cl)cc12 | 4.46%
16 | CCOc1ccc(NC(C)=O)cc1[N+](=O)[O-] | 5.43%
17 | Cc1ccsc1/C=N/Nc1ncnc2nc[nH]c12 | -2.18%
18 | Cc1ccc(N2C(=O)CC(N3CCN(C4CCc5ccccc5C4)CC3)C2=O)cc1 (centres unmarked) | -59%
19 | Cc1ccc(S(=O)(=O)N(CC(O)CN2C(=O)NC(C)(C)C2=O)c2ccccc2)cc1 (centres unmarked) | -28.4%
20 | N#Cc1ccc(N2CCCNCC2)nc1 | -90.9%
21 | COc1ccccc1CNC(=O)C(NS(=O)(=O)c1ccc2c(c1)OCCO2)C(C)C (centres unmarked) | 6.69%

Row | SMILES | hERG current change (%, negative = inhibition) at 1uM
22 | COCCNC(=S)Nc1ccc2nc(N3CCOCC3)cc(C)c2c1 | 14.9%
23 | CC(CCc1ccccc1)NC(=O)C1CCCN(c2nnc(-n3cccc3)s2)C1 (centres unmarked) | -7.23%
24 | N/C(=N\OC(=O)CC1CCCCC1)c1cccc([N+](=O)[O-])c1 | 13.7%
25 | O=C(NC1CC2CCCC(C1)N2Cc1ccccc1)c1ccc([N+](=O)[O-])cc1 (centres unmarked) | -82.2%
26 | COc1cc(Cl)c(C)cc1NC(=O)COc1ccccc1[N+](=O)[O-] | -2.79%
27 | CCOCCCNS(=O)(=O)c1ccc2c(c1)oc(=O)n2CC(=O)OCC | 10.3%
28 | Cc1ccc(C(=O)NCCCn2ccnc2)cc1[N+](=O)[O-] | 11.9%
29 | Cc1ccc2c(CN3CCCCC3)cc(=O)oc2c1 | 6.38%
30 | CCCOc1ccc(OCCN2CCCC(C)C2)cc1.O=C(O)C(=O)O (centres unmarked) | 0.638%
31 | CSc1ccccc1OCc1cc(C(=O)NCC(C)(C)N2CCOCC2)no1 | -72.2%
32 | CCn1c2ccccc2c2cc(NC(=O)CSc3nnc(-c4cccc(Cl)c4)o3)ccc21 | 9.78%
33 | O=C(CN(C(=O)CCC(=O)Nc1nccs1)c1ccc2c(c1)OCO2)NCc1ccc(F)cc1 | 9.89%
34 | COc1ccc(C2/C=C\CN(C(=O)c3ccc(C)cc3)[C@H](Cc3ccccc3)C(=O)N2Cc2ccc(F)cc2)cc1 (some centres unmarked) | 11.8%
35 | Cc1ccc(NC(=S)c2nc3ccccc3[nH]2)c(C)c1 | 14.6%
36 | CC(=O)c1ccc(-n2c(-c3cc(-c4ccsc4)n[nH]3)n[nH]c2=S)cc1 | 7.9%
37 | C=CCOc1ccccc1CN1CCCCCC1 | 11.6%
38 | CC1CC(C)CN(CCCCOc2ccc([N+](=O)[O-])cc2)C1.O=C(O)C(=O)O (centres unmarked) | -80.3%
39 | COc1ccc(N(C(=O)c2ccccc2OC)C2C=CS(=O)(=O)C2)c(OC)c1 (centres unmarked) | 14.4%
40 | COc1ccc(-c2csc(/C=C/c3ccc4c(c3)OCO4)n2)cc1OC | 2.68%
41 | Cc1[nH]n(-c2ccc([N+](=O)[O-])cc2)c(=O)c1C=NCCN1CCN(C(=O)c2ccccc2)CC1 | -77%
42 | Cc1cc2nc(C3CCN(Cc4nnnn4Cc4cccs4)CC3)[nH]c2cc1C | -72.4%

Row | SMILES | hERG current change (%, negative = inhibition) at 1uM
43 | Cc1c(C#N)c2ccccc2n1CC(=O)NC(C)c1ccccc1 (centres unmarked) | 4.94%
44 | CCN1CCc2nc3ccccc3c(C(=O)Nc3ccc(C#N)cc3)c2C1 | -65.8%
45 | COc1ccc(-n2nc([N+](=O)[O-])c(=NC3CCN(Cc4ccccc4)CC3)n2O)cc1 | -6.46%
46 | COc1ccccc1CN1CCNC(=O)C1CC(=O)N(C)Cc1nc(C)cs1 (centres unmarked) | 17.2%
47 | O=C(NCCCN1CCCC1)c1ccc(CS(=O)(=O)c2ccc(Cl)cc2)o1 | 18.1%
48 | O=C(N/N=C/c1cc(Br)cs1)c1ccc2c(c1)OCCO2 | 9.48%
49 | COCCNC(=O)c1cc2c(=O)n3cccc(C)c3nc2n(Cc2ccncc2)c1=N | -31.5%
50 | COc1cccc2sc(N(CCCN(C)C)C(=O)COc3ccc(Cl)cc3)nc12.Cl | -68.9%
51 | CCOC(=O)CSc1ncnc2c(C(=O)OCC)c3n(c12)CCC3 | -10.4%
52 | CC(C)Oc1ccc(N2CC(C(=O)Nc3ccc4c(c3)OCO4)CC2=O)cc1 (centres unmarked) | 5.88%
53 | COc1ccccc1N1CCN(Cc2nc(N)nc(Nc3ccccc3)n2)CC1 | -33.8%
54 | C=CCN(CC=C)C(=O)C1CCN(S(=O)(=O)c2ccc(-n3cnnn3)cc2)CC1 | -13.1%
55 | COc1ccc(CCN(Cc2cc3ccc(C)cc3[nH]c2=O)C(C)=O)cc1OC | -26.6%
56 | COc1ccc(NC(=O)NCCCCc2ccccc2)cc1 | 6.14%
57 | O=C(Nc1cccc(O)c1)c1ccc(C(=O)c2ccccc2)o1 | -1.55%
58 | COc1ccc(OCC(=O)N2CCN(C(=O)COc3ccc(Br)cc3)CC2)cc1 | -56.9%
59 | COc1ccc(-n2c(SCC(=O)Nc3nccs3)nnc2-c2ccoc2C)cc1 | -79.4%
60 | COC(=O)CSc1ccc(C#N)c(SCC(=O)OC)c1 | 12.6%
61 | Fc1cccc(CN2CCN(Cc3nc(CCc4ccccc4)no3)CC2)c1 | 3.49%
62 | OCC1(CCc2ccccc2)CCCN(CCCC(F)(F)F)C1 (centres unmarked) | -13.2%
63 | CCN(C(=O)CSc1nc2cc(Cl)ccc2c(=O)n1CC(C)C)C1CCS(=O)(=O)C1 (centres unmarked) | 10.7%

Row | SMILES | hERG current change (%, negative = inhibition) at 1uM
64 | CCN1CCN(CC(O)COC(c2ccccc2)c2ccccc2)CC1 (centres unmarked) | 7.15%
65 | Cc1cccc(C)c1NC(=O)c1c[nH]c2ccccc12 | 11.7%
66 | CC(C)C(=O)N1CCN(c2nc(-c3ccc(Cl)cc3)cs2)CC1 | -69.6%
67 | c1csc(-c2nnc(NC3CCCCC3)c3ccccc23)c1 | -40.8%
68 | CCn1c(SCC(=O)Nc2ccccc2)nnc1-c1cccs1 | -13.8%
69 | N#Cc1nc(-c2ccc(Cl)cc2)oc1NCc1ccco1 | 18.1%
70 | Cc1ccc(C(=O)Oc2cc(C)n(C)c(=O)c2)cc1 | 5.86%
71 | CCOC(=O)C1(Cc2cccc(OC)c2)CCN(CCO)CC1 | 2.3%
72 | COc1ccc(C(=O)N2CCN(CCc3ccccn3)CC2)cc1.Cl | -66.6%
73 | COc1ccc(CCNC(=O)C2(C)CCC(=O)N2Cc2ccc(F)cc2Cl)cc1OC (centres unmarked) | 16.2%
74 | c1ccc(-c2oc3ncnc(NCCCN4CCOCC4)c3c2-c2ccccc2)cc1 | 0.244%
75 | CN(Cc1ccccc1)C(=O)c1nn2cccnc2c1Cl | 13.2%
76 | COc1ccccc1CCc1nnc(CCC(=O)N(C)Cc2ccncc2C)o1 | 16.2%
77 | Cc1ccc(-n2ncc3c2CC(C)(C)CC3NC(=O)c2ccncc2)cc1 (centres unmarked) | -48.8%
78 | CNC(=O)c1cc2c(=O)n3cc(C)ccc3nc2n(C(C)C)c1=N | -81.9%
79 | Cc1cc2oc(=O)cc(CN3CCN(S(=O)(=O)/C=C/c4ccccc4)CC3)c2cc1C | 14.5%
80 | CCOC(=O)c1sc(NC(=O)CCN2CCN(CC)CC2)c(C(=O)OCC)c1C | -59.8%
81 | O=C(CSc1ccccc1)N1CCCC(N2CCN(c3ccccc3)CC2)C1 (centres unmarked) | 2.18%
82 | O=C(Nc1ccnn1C1CCN(Cc2cccnc2)CC1)c1ccccc1Cl | -11.5%
83 | CN1C(=O)CSc2ccc(NC(=O)Nc3ccccn3)cc21 | 8.01%
